# High-throughput results from PubChem BioAssay.
# INS promoter inh: TRM-6 insulin promoter activity inhibition. inhibition, % at 2 µM. AID 1273. 0.9% of 130,000 active. TRM-6 cells (human fetal islet line), insulin promoter-eGFP reporter, imaging; reporter expression induced with tamoxifen;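 active means inhibition above the mean plus 3 SD, with well images judged a real hit on visual review, cut at about 60% in these data, passing the limit was not always enough; inconclusive means inhibition over the cutoff but images rejected on review; inactive means inhibition not above the cutoff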
# ROMK primary: modulators of human ROMK potassium channel. P48048. Tet-inducible ROMK, thallium flux fluorescence; actives lie on both sides. B-score at 10 µM. 2% of 130,000 active. AID 1918;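 active means signal ratio slope over the read window, or its plate-corrected B-score, at least 3 SD from the plate mean, either direction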;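 further: B-score of the F/F0 ratio slope over 7 to 12 s after thallium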
# WT yeast gro inh: growth inhibition of WT yeast, mitochondrial fusion screen | inhibition, % at 10 µM | 2.1% of 190,000 active | mitochondrial fusion phenotypic screen, WT strain; in the data active means inhibition above about 58%; tested in S. cerevisiae
# L major viab: Leishmania major promastigote growth inhibition | 9% of 200,000 active | Leishmania major promastigotes, resazurin fluorescence viability | inhibition, % at 10 µM; in the data active means inhibition above about 50%;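 further: promastigotes grown with compound for 44 hours at 28 °C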
# Ins promoter up: MIN6 insulin promoter up-regulation | MIN6 insulin promoter-GFP reporter, high-content imaging; stronger effect = higher value | z-score at 5 µM | 0.3% of 190,000 active;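 active means z-score above 3 at 5 µM with at least 500 cells counted in the well; inconclusive means wells under 500 cells, flagged as cytotoxic or low count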
# KCC2 mod: modulators of human KCC2 chloride dependent transport | 2.2% of 190,000 active | KCC2 cells, thallium flux FluoZin-2 fluorescence | AID 1456 | B-score of Tl+ flux slope (higher = more flux/activation; lower = inhibition) at 10 µM | Q9H2X9;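 active means thallium flux slope and its plate-corrected score both differing from the plate sample mean at a set confidence after two filtering rounds, in either direction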;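 further: slope of fluorescence scaled to starting intensity during 10 to 20 s after thallium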
# Target sequence (Q9H2X9 whole entry, looked up): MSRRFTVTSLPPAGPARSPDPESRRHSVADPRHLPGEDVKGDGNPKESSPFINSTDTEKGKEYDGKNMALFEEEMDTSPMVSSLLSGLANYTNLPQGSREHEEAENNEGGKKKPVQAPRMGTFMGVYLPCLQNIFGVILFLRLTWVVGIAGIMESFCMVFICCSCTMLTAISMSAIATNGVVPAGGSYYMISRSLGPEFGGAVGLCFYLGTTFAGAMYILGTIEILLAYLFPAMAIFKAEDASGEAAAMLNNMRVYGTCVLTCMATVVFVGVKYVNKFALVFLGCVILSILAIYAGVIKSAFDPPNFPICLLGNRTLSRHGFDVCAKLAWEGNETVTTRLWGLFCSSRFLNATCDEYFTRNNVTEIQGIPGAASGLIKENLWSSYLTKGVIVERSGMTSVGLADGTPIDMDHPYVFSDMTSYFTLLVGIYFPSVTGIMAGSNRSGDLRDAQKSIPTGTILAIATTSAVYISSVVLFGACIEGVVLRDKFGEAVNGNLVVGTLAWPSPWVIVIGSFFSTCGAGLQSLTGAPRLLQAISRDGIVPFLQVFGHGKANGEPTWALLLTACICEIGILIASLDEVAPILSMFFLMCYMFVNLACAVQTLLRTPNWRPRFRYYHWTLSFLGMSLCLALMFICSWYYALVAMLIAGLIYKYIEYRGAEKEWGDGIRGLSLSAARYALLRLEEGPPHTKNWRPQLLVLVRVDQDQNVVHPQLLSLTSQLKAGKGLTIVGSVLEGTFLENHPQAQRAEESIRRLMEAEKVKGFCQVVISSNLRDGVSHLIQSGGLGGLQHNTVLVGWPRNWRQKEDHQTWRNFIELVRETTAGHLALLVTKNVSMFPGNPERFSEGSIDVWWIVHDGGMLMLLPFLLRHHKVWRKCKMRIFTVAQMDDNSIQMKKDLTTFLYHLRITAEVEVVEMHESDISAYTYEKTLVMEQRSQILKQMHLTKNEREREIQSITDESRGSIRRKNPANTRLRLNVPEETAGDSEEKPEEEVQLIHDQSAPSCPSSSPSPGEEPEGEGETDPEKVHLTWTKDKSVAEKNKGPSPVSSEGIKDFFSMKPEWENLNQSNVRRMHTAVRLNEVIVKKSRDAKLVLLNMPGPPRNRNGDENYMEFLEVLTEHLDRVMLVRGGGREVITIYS
# ROMK hit retest: human ROMK channel modulation, retest confirmation. ROMK thallium flux, fluorescence ratio; stronger effect = lower value. shares compounds with ROMK primary. normalized thallium flux (F/F0 slope) at 10 µM. AID 1917. 54% of 3,000 active;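 active means Flux at 10 µM at least 3 SD below or above vehicle control mean in one or both replicates; inconclusive means no clear call, values can overlap the other calls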
# * = called active by the depositor; i = inactive; ? = inconclusive; · = not tested or not shown; ! = not active in a repeat. Shown are actives, neighbours in structure and some others; about 12% of the full set was active somewhere.
SMILES,INS promoter inh,ROMK primary,WT yeast gro inh,L major viab,Ins promoter up,KCC2 mod,ROMK hit retest
C=CCn1c(SCC(=O)Nc2cc3oc4ccccc4c3cc2OC)nnc1-c1cnccn1,33,·,-8,21,-3.1,-0.6,0.065*
CCCCN1C(=O)C2C(c3ccc(OC)cc3O)NC(CC(C)C)(C(=O)O)C2C1=O (stereo not given),·,·,13,-7,-0.47,0.55,0.08
CCOC(=O)C1=C(C)NC(SCC(=O)OC)=C(C#N)C1c1ccc(C(=O)OC)cc1 (stereo not given),·,-1.3,-9,2,0.9,·,·
CCn1c(/C=C/Nc2ccccc2)[n+](CC)c2ccc(Cl)cc21,-38,-3.2*,23,91*,0.24,-1.6,?
COc1ccc(OC)c(NC(=O)c2sc3nc(Cc4ccccc4)cc(C(F)(F)F)c3c2N)c1,10,-4.2*,3,-2,1.2,0.14,0.033*
Cc1ccc(C(=S)NCS(=O)(=O)c2ccc(C)cc2)cc1,-23,·,7,-3,·,0.36,·
COC(=O)c1cc([N+](=O)[O-])c(-n2cncn2)c([N+](=O)[O-])c1,·,-7.8*,-9,2,0,-0.61,0.043*
Cc1c2c(nc3nnnn13)CCCC2,·,-0.2,-5,-5,0.6,1.4,·
O=C(NC(=S)NCc1ccccc1)c1cccnc1,7,-0.23,23,-5,0.97,1.7,·
COc1ccc(-c2ccc([C@H]3[C@H]4C=CC[C@@H](C)[C@@H]4C(=O)N3Cc3ccccc3)c(F)c2)cc1C,·,·,·,·,·,0.6,·
O=C1NC(=O)/C(=C\c2ccc(N3CCOCC3)o2)N1,·,-3.6*,-7,14,0.58,-0.034,?
O=S(=O)(Nc1nccs1)c1cc(Cl)ccc1Cl,·,-0.24,-1,-10,0.21,0.15,·
Cc1c(CCCN)c2ccccc2n1Cc1ccccc1,-25,-2.9*,10,92*,·,·,0.05*
CC1CC2c3cccc(C(=O)O)c3C(=O)N2c2ccc(Cl)cc21 (stereo not given),·,-0.43,-9,0,-0.08,-0.5,·
O=C(CSc1nnc(-c2ccncc2)n1Cc1ccccc1)NCCc1ccccc1,-41,0.92,7,4,0.51,-1.1,·
N#Cc1ccc(/C=C/C(=O)c2cccnc2)cc1,·,-3.3*,1,101*,-0.53,-1.1,0.045*
Oc1ccc2ccccc2c1/C=N/c1nccs1,21,·,16,-4,-0.19,1.4,·
O=C(Nc1ccccc1Cl)C1CCN(Cc2cnn(-c3ccccc3)c2-n2cccc2)CC1,·,-3.2*,-4,4,0.43,·,0.054*
COc1ccc(C2OC(=O)CC2C(=O)NCc2ccccc2Cl)cc1OC (stereo not given),8,-10*,-4,19,1.1,-0.045,0.078
CN(C)S(=O)(=O)c1ccc(C(=O)NCCN2C(=O)S/C(=C\c3cccnc3)C2=O)cc1,·,-0.86,-4,12,-0.65,-1.8,·
Cc1cc([N+](=O)[O-])nn1Cc1ccc(C(=O)N/N=C/c2ccc(N(C)C)cc2)cc1,·,·,·,·,-0.51,1.4,·
CC[n+]1c(C)sc2sc3ccccc3c21,·,·,·,·,-0.53,·,·
Cc1nn(-c2cc(N(S(C)(=O)=O)S(C)(=O)=O)c(Cl)cc2Cl)c(=O)n1C,58,0.69,10,-5,0,-0.87,·
COc1ccc(-c2c[n+]3c4n2CCCCC4=C(c2ccc(Br)cc2)C3)cc1,·,-4.6*,-7,100*,-2.2,·,0.052*
Cc1ccc(-n2cc(CNC(C)c3cnn(C)c3)c(-c3ccc(F)cc3)n2)cc1 (stereo not given),-35,-2.7*,7,38,·,1.3,0.051*
SMILES,INS promoter inh,ROMK primary,WT yeast gro inh,L major viab,Ins promoter up,KCC2 mod,ROMK hit retest
N#CC1=C(N)N(c2ccccc2)C(c2cccc([N+](=O)[O-])c2)C1(C#N)C#N (stereo not given),-5,·,-34,54*,0.35,-0.7,0.037*
CCOC(=O)C1=C(O)C(=O)N(c2ccc(S(N)(=O)=O)cc2)C1c1ccccc1 (stereo not given),19,·,-6,-5,0.16,-0.057,0.071
CCOC(=O)c1[nH]c(C)c(C(=O)N2CCc3ccccc32)c1C,-61,3.2*,-11,-1,-1,-0.77,0.082
CC(C)C(c1nnnn1Cc1ccc(F)cc1)N1CCN(C2CCCC2)CC1 (stereo not given),·,-4.6*,-6,4,-0.28,-0.021,0.059*
CCC(=O)Oc1ccc(C(=O)Nc2ccc3c(c2)OCO3)cc1,·,0.83,18,-2,0.44,0.22,·
COc1ccccc1CCNCc1ccc(OC)c(OCc2ccccc2)c1,-35,·,-6,100*,-0.45,0.31,0.065*
Cc1ccc2cc(CN(Cc3ccccc3)Cc3nnnn3C3CCCC3)c(=O)[nH]c2c1,18,-3*,54,69*,-0.51,·,0.061*
COC(=O)C1=C(C(=O)OC)[C@@H]2N(Cc3ccccc3)c3ccccc3[C@@]23C[C@@H](C(=O)OC)N(C(=O)CC(C)C)C3=N1,·,·,·,·,-0.47,-1.4,?
CC(C)NC(=O)C1CC=CCC1C(=O)O (stereo not given),29,0.015,-11,-5,0.03,0.98,·
Cc1cc(/C=N/NC(=O)c2ccsc2)c(C)n1-c1cnccn1,0,0.19,1,-6,0.21,0.59,0.078
O=C(CC1Sc2ccccc2NC1=O)OCC(=O)N1CCc2ccccc21 (stereo not given),·,-0.4,-3,14,0.47,-1.9,·
CC1CCC(C(C)C)C(OC(=O)Cn2c(-c3ccc(Br)cc3)[n+](C)c3ccccc32)C1 (stereo not given),0,-6.8*,66*!,100*,-1.9,-0.27,0.044*
N#Cc1ccccc1NC(=O)COC(=O)/C=C/c1cn(-c2ccccc2)nc1-c1ccc(Cl)cc1,·,-0.077,4,-4,0.52,0.025,·
O=C(CSc1ccc(Cl)cc1)Nc1ccc(NC(=O)c2ccco2)cc1,4,·,1,4,0.32,·,·
COc1ccc(/C=C(\C#N)C(=O)N2CCOCC2)cc1Br,-29,-3.7*,-6,-1,-0.36,0.36,0.051*
O=[N+]([O-])c1ccc(Cl)cc1Sc1cccc2cccnc12,30,-0.015,-17,-1,0.39,-0.9,·
Cc1cc(C)c(C#N)c(Oc2ccc(F)cc2)n1,0,·,4,-5,-0.27,0.92,0.083
COc1ccc(S(=O)(=O)NCC2CCCN(C(=O)C3CCCC3)C2)cc1 (stereo not given),·,0.41,-5,0,-0.44,0.78,·
Cc1nc2cc(N3CCOCC3)c(NC(=O)C3CC3)cc2c(=O)n1Cc1ccccc1,·,·,·,5,1.6,-0.042,·
COc1ccnc(Oc2cc(Cl)cc(Cl)c2)c1C#N,·,·,-3,-5,-0.54,0.0079,·
